This is part of a sample that, as a whole, favours compounds with a hit. Of some 83,000 tested, about 20% had one in any assay.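 Note: values are percent growth. 100 is the growth of untreated cells, values between 100 and 0 indicate rising inhibition; between -100 and 0 indicates cell death.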 Values without a mark were called inactive. Active and inactive are the calls of the source. How the source made its calls: active means growth percent below 10; inactive means the rest.

What all share (assay): NCI-60 one-dose screen, 48 h (100 = growth as untreated, 0 = no growth, -100 = all killed)
Holding throughout (settings): 10 µM

For assay [1], the system named is HCT-15 colon.
Assay [2] concerns HT29 colon.
Assay [3] relates to SNB-75 CNS.
The subject of assay [4] is SNB-19 CNS.
The test system of assay [5] is U251 CNS.
The subject of assay [6] is PC-3 prostate.
Assay [7] relates to SK-MEL-5 melanoma.
Assay [8] concerns UACC-62 melanoma.
Assay [9] has as its system LOX IMVI melanoma.
Assay [10] has as its system SK-MEL-28 melanoma.
Assay [11] deals with SK-MEL-2 melanoma.
For assay [12], the system named is EKVX NSCLC.
Assay [13] has as its system SN12C renal.
Assay [14] has as its system UO-31 renal.
Assay [15] concerns TK-10 renal.
In assay [16] the test system is ACHN renal.
In assay [17] the test system is CAKI-1 renal.
Assay [18] has as its system A498 renal.
The test system of assay [19] is CCRF-CEM leukemia.
Assay [20] relates to MOLT-4 leukemia.

Regarding `O=C(c1ccc(O)cc1)C1[C@H](c2ccc(Br)cc2)[C@@H](c2ccccc2)NC12C(=O)Nc1ccc(Br)cc12` (stereo not given in full), the growth in assay [1] was -47.3% (active); in [2], -31.5% (active); in assay [3], 45.8%; in assay [4], 11.8%; in assay [5], -48.7% (active); in assay [6] it was 21.4%. Moreover, the growth in [7] was -76.7% (active); in assay [8] it was -35.7% (active); in assay [9], -100% (active); in assay [10] it was 26.2%; in assay [11], -21.1% (active); in assay [12], 6.1% (active). In addition, the growth in assay [13] is -83.5% (active); in [14], -27.3% (active); in [15], -5.38% (active); in [16], 2.27% (active); in assay [17], 3.36% (active); in assay [18], 10.9%. The growth was 19.7% in assay [19] and 12.4% in assay [20].
As to `COc1ccc2ncc(C#Cc3cncc(C(=O)Nc4ccc(CN5CCN(C)CC5)c(C(F)(F)F)c4)c3)n2n1`, the growth in assay [1] was -91.3% (active); in [2], -51.8% (active); in assay [3] it was -91.1% (active); in assay [4] it was -86.2% (active); in assay [5], -59.8% (active); in assay [6], -59.6% (active). For the same compound, the growth in assay [7] was -100% (active); in [8] it was -79.6% (active); in assay [9], -94.6% (active); in assay [10], -91.8% (active); in [11], -55.3% (active); in [12], -99.7% (active). In addition, the growth in assay [13] is -93.5% (active); in assay [14], -90.1% (active); in assay [15] it was -76% (active); in assay [16] it was -98.3% (active); in assay [17], -75.8% (active); in assay [18] it was 31.7%. Besides, the growth in assay [19] is 2.67% (active); in assay [20] it was -26.7% (active).
With `CNCc1cccc2c1OCCCCCC[C@@](C)(O)CC1(CC1)S(=O)(=O)c1ccc(cc1)-c1cnc(N)c(n1)C(=O)N2`, the growth in assay [1] is -96.6% (active); in [2] it was -87% (active); in [3] it was -93.8% (active); in assay [4] it was -97.4% (active); in assay [5], -83.8% (active); in [6] it was -59% (active). Also, the growth was -100% (active) in assay [7]; -90.8% (active) in assay [8]; -100% (active) in assay [9]; -93.6% (active) in assay [10]; -98.7% (active) in assay [11]; -97.4% (active) in assay [12]. The growth in [13] is -93.9% (active); in assay [14] it was -96.8% (active); in [15], -92% (active); in assay [16], -100% (active); in [17], -94.6% (active); in assay [18], -94.5% (active). Besides, the values for the growth in [19] and in assay [20] were -6.39% (active) and -44.5% (active), respectively.
Take `O=C(NO)c1ccc(Cn2ccc3c(Nc4ccccc4)ncnc32)cc1`: the growth is -55.5% (active) in assay [1]; 8.25% (active) in assay [2]; 44.3% in [3]; -30.4% (active) in assay [4]; -38.9% (active) in assay [5]; 15% in assay [6]. Moreover, the growth in assay [7] is -67.2% (active); in [8], -49.3% (active); in assay [9] it was -91.9% (active); in [10], 5.83% (active); in [11], 8.71% (active); in [12] it was 23.6%. Also, the growth in [13] was 17.6%; in [14], 9.48% (active); in assay [15], 2.65% (active); in assay [16] it was 1.86% (active); in assay [17], 10.7%; in assay [18], -14.2% (active). For the same compound, the growth in assay [19] was 18.2%; in assay [20] it was 7.84% (active).
For `CN1CCO/C1=C(/NC(=O)c1ccc(Cl)cc1)[P+](c1ccccc1)(c1ccccc1)c1ccccc1`, the growth was 107% in assay [1]; 57.7% in assay [2]; 91.6% in assay [3]; 76.5% in assay [4]; 84.1% in [5]; 68.2% in assay [6]. Also, the growth in assay [7] was 70.3%; in assay [8], 48.5%; in assay [9], 39.8%; in assay [10] it was 75.5%; in [11], 90.9%; in assay [12], 81.2%. Also, the growth in [13] is 92.4%; in [14], 86.7%; in [15], 99.6%; in assay [16], 110%; in assay [17], 103%; in assay [18], 125%. Moreover, the growth is 77.9% in assay [19] and 87.9% in assay [20].
With `O=C(c1ccc(Cl)cc1)C1[C@H](c2ccccc2Br)[C@@H](c2ccccc2)NC12C(=O)Nc1ccc(Cl)cc12` (stereo not given in full), the growth in assay [1] is 8.84% (active); in assay [2], -14.6% (active); in assay [3], 36.5%; in assay [4] it was 33.6%; in assay [5], 6.14% (active); in assay [6] it was 38.1%. In addition, the growth is 15.9% in assay [7]; 22% in [8]; -91% (active) in assay [9]; 55.4% in assay [10]; 13.8% in [11]; 16.5% in assay [12]. Further, the growth in [13] is -58.6% (active); in assay [14], 16.5%; in [15], 42.5%; in assay [16], 9.92% (active); in [17] it was 8.98% (active); in [18], 72.4%. Besides, the growth in assay [19] was 18.8%; in [20] it was 18%.
`O=C1Nc2ccc(F)cc2/C1=C/c1cccc(OCc2ccccn2)c1`: the growth is 10.5% in [1]; 26.2% in [2]; 116% in [3]; 52.3% in assay [4]; 7.32% (active) in assay [5]; 36.6% in assay [6]. The growth in assay [7] was 31.1%; in assay [8], 26.5%; in assay [9], 1.13% (active); in assay [10], 65.3%; in assay [11] it was 46.6%; in assay [12], 28.3%. Also, the growth in [13] is 9.51% (active); in assay [14], 34%; in [15], 80.9%; in [16] it was 37.9%; in assay [17], 17.2%; in assay [18], 87.3%. Moreover, the growth in [19] was 3.93% (active); in assay [20], 12.1%.
For `C/C(=C\c1ccc(O)cc1O)c1ccc2ccc(O)cc2[o+]1`, the growth in assay [1] was 12.3%; in assay [2] it was 93.1%; in assay [3], 98.1%; in assay [4], 71%; in [5], 23.5%; in assay [6] it was 62.7%. For the same compound, the growth in assay [7] is 76.3%; in [8] it was 59.5%; in assay [9], 2.95% (active); in [10], 62.3%; in [11] it was 91.1%; in [12], 68.1%. The growth in assay [13] was 44.9%; in [14], 50.7%; in [15], 116%; in assay [16] it was 45%; in [17] it was 58.5%; in [18], 147%. The values for the growth in [19] and in [20] were 55.8% and 29.3%, respectively.
As for `CC(C)C1=C[C@@]23CC[C@@H]4[C@](C)(CCC[C@]4(C)C(=O)NCc4ccccc4)[C@H]2C[C@@H]1[C@H]1C(=O)OC(=O)[C@H]13`, the growth is 9.01% (active) in assay [1]; 18.8% in [2]; 69.6% in [3]; 37.9% in [4]; 25.1% in assay [5]; 33.3% in assay [6]. Besides, the growth in assay [7] is 72.2%; in assay [8], 50.2%; in assay [9], -8.46% (active); in assay [10], 68.1%; in [11], 47%; in [12] it was 33.9%. Moreover, the growth in assay [13] was 52.1%; in [14] it was 43.4%; in [15] it was 44.9%; in [16] it was 25.7%; in assay [17] it was 77.1%; in [18] it was 85.2%. The growth in assay [19] is 16.7%; in assay [20], 15.5%.
Regarding `Clc1ccc(/C=N/Nc2ncnc3sc4c(c23)CCN(Cc2ccccc2)C4)cc1`, the growth is -25.1% (active) in assay [1]; -75.3% (active) in assay [2]; -85% (active) in [3]; 18.4% in assay [4]; -83.8% (active) in assay [5]; -59.7% (active) in [6]. The growth was 38.9% in assay [7]; 18.9% in [8]; -52.1% (active) in assay [9]; -19% (active) in [10]; 93.5% in [11]; 56.7% in [12]. Also, the growth was -62.4% (active) in assay [13]; 22.1% in assay [14]; -76.1% (active) in assay [15]; 27.4% in assay [16]; 34.5% in assay [17]; -32.2% (active) in [18]. Further, the growth in assay [19] is -24.2% (active); in assay [20] it was 4.13% (active).
For `O=C1NC(=NC23CC4CC(CC(C4)C2)C3)N/C1=C\c1ccc2ncsc2c1`, the growth in assay [1] was -3.34% (active); in assay [2], 13.6%; in [3], -44.1% (active); in assay [4] it was 6.09% (active); in assay [5], 10.2%; in assay [6], 11.4%. For the same compound, the growth in [7] was 2.01% (active); in [8], 7.15% (active); in assay [9] it was 2.05% (active); in [10], 0.351% (active); in [11] it was -23.3% (active); in assay [12], -0.13% (active). Further, the growth is 8.93% (active) in [13]; 2.14% (active) in assay [14]; 17.8% in assay [15]; 3.03% (active) in [16]; 5.17% (active) in assay [17]; -11.3% (active) in assay [18]. Also, the values for the growth in [19] and in assay [20] were 9.69% (active) and -5.73% (active), respectively.
With `CN1C(=O)N(C)C2SC(N/N=C/c3cccs3)=NC21` (stereo not given), the growth in assay [1] was 20.2%; in assay [2], 7.66% (active); in [3], -1.77% (active); in [4] it was 30.3%; in assay [5] it was 22.8%; in [6] it was 48.3%. Also, the growth was 8.57% (active) in assay [7]; 4.74% (active) in assay [8]; 28.7% in assay [9]; 47.5% in assay [10]; 9.78% (active) in [11]; 56.2% in assay [12]. The growth was 26.5% in assay [13]; 40.3% in assay [14]; 63.7% in assay [15]; 38.8% in [16]; 20.8% in [17]; 65.6% in assay [18]. Further, the growth in assay [19] is 20.3%; in assay [20], 33.4%.
Regarding `CC(=O)c1cc(C(=O)N2c3ccccc3Sc3ccccc32)n2ccc(C)cc12`, the growth in [1] was 10.5%; in assay [2], 32.7%; in [3], 83.1%; in assay [4], 49.8%; in [5], 36.1%; in assay [6] it was 28.3%. The growth was -36.3% (active) in assay [7]; 23.8% in assay [8]; -40% (active) in [9]; 48.7% in assay [10]; 72.5% in [11]; 53.1% in assay [12]. For the same compound, the growth in assay [13] was 42.3%; in assay [14], 35.1%; in assay [15], 78.9%; in assay [16], 29.1%; in assay [17] it was 35.3%; in assay [18], 85.4%. For the same compound, the values for the growth in assay [19] and in [20] were 24.8% and 22.6%, respectively.

(Values after PubChem BioAssay (NCI).)
